Screens: PubChem, National Center for Advancing Translational Sciences (NCATS)
Only some compounds are listed: those with a hit (about 3.4% of all), similar ones and a draw of the others.
Luciferase inh = inhibitors of firefly luciferase; hit rate 2.2% among 72,000; AID 411; purified firefly luciferase, luminescence, 8 min; Potency, µM (top dose mostly 57.1 µM), for inactives: at the highest dose activity change, negative = inhibition, actives largely listed as inhibitors; active means well fitted inhibition curve with a large enough effect; inconclusive means small, poorly fitted or top-dose-only effect; further: on the % scale 0 is the no-effect control and ±100 the full control effect; nearly all actives have a fitted effect of over 40% in size
Target sequence (P08659 whole entry, looked up): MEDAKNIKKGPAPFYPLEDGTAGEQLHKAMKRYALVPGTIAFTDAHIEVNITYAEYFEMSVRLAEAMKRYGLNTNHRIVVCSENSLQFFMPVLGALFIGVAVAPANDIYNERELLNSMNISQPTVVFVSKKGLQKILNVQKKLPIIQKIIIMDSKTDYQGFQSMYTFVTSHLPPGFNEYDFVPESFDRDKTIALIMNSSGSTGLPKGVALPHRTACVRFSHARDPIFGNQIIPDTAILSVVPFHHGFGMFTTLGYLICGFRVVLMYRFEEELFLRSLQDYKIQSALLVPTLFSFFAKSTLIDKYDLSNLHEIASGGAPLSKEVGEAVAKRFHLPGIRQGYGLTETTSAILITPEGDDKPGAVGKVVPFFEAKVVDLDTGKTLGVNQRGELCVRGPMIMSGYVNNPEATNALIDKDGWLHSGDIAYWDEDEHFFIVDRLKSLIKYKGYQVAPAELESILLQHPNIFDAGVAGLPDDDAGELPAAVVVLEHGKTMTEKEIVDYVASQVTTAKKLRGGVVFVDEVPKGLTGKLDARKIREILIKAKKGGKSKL
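Here, luciferase activity is measured as luminescence following an 8 min room-temperature reaction at 10 uM ATP, pH 7.2. Every library sample is titrated.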
Bst PK mod = pyruvate kinase (B. stearothermophilus) modulation. purified pyruvate kinase, luminescence ATP production; ribose 5-phosphate activator present at AC10. Potency, µM. hit rate 1.2% among 51,000. AID 361; in the data active means potency below about 11 µM; inconclusive means mostly about 12 µM to 25 µM;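 the screen sought inhibitors and activators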;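 further: scaled between full activation by ribose 5 phosphate and full inhibition by luteolin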
GBA mod = modulators of human glucocerebrosidase; P04062; purified enzyme, resorufin glucoside fluorescence (screen aimed at inhibitors), 20 min; Potency, µM; hit rate 1.1% among 48,000; in the data active means potency below about 15 µM; inconclusive means mostly about 16 µM to 33 µM;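 further: the screen sought inhibitors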
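Wild-type enzyme at 0.2 nM final in 50mM citric acid/KH2PO4, 10mM sodium taurocholate, 0.01% tween-20, pH 5.9, with resorufin beta-D-glucopyranoside at 30 uM final. Compounds titrated, 20 min at RT, red fluorescence read; AC50 from titration.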
* = called active by the depositor; [ ] = dose if it differs, or a comment. Potency means the concentration at half of the fitted maximal effect.

What do the screens show for `O=C1C2C3C=CC(C2C(=O)N1CN1CCOCC1)C1C2C(=O)N(CN4CCOCC4)C(=O)C2C31` (configuration not stated)?
Luciferase inh: 2%[11.4 µM]

How did CCOC(=O)CCN1C(=O)[C@H]2[C@H]3[C@H](O)[C@H](O)C/C(=N/NC(=O)OCc4ccc(OC)cc4)[C@@H]3CC[C@@H]2C1=O do in these assays?
Luciferase inh: 0%[11.4 µM]

How did Nc1nc(CSc2n[nH]c(-c3ccccc3)n2)nc(Nc2ccccc2)n1 do in these assays?
Luciferase inh: -3%; GBA mod: inactive

What do the screens show for `CCOc1ccc2nc(N3CCC(C(=O)N4CCN(C5CCCCC5)CC4)CC3)sc2c1`?
Luciferase inh: 16µM*

How did O=C(Nc1cccnc1)c1c(F)c(F)c(F)c(F)c1F do in these assays?
Luciferase inh: 2%; Bst PK mod: >57; GBA mod: >77

Results for O=C(N/N=C1/C[C@@H](O)[C@@H](O)[C@@H]2[C@@H]3C(=O)N(C[C@@H]4CCCO4)C(=O)[C@H]3CC[C@H]12)OCc1ccccc1 ?
Luciferase inh: -1%[11.4 µM]

Results for C[C@H](c1ccccc1)N1C(=O)[C@H]2[C@@H]3[C@H](O)[C@H](O)CC(=O)[C@H]3CC[C@H]2C1=O ?
Luciferase inh: 1%[11.4 µM]

What do the screens show for `COc1ccccc1CNc1ncncc1-c1ccccc1C(F)(F)F`?
Luciferase inh: 2%[2.29 µM]

What do the screens show for `CCOc1ccc2nc(N3CCC(C(=O)N4CCN(C(=O)c5ccco5)CC4)CC3)sc2c1`?
Luciferase inh: 7.9µM*

How did COc1cccc(C(=O)Nc2nc(-c3ccc(S(=O)(=O)N4CCOCC4)cc3)cs2)c1 do in these assays?
Luciferase inh: -3%; Bst PK mod: >57

What do the screens show for `CCOC(=O)C[C@@H](C(=O)OCC)[C@@H]1CCCCC1=O`?
Luciferase inh: -4%[11.4 µM]

How did Cc1ccc(S(=O)(=O)Oc2cc(S(=O)(=O)O)cc3cc(S(=O)(=O)O)cc(N)c23)cc1 do in these assays?
Luciferase inh: 0%[11.4 µM]

What do the screens show for `CCOc1ccc2nc(NC(=O)CSc3nnc(-c4ccncc4)n3CC3CCCO3)sc2c1` (configuration not stated)?
Luciferase inh: 2.5µM*; Bst PK mod: 4.7*; GBA mod: >77

Results for O=S1(=O)N=C(Nc2nc3c(s2)CCCC3)c2ccccc21 ?
Luciferase inh: 2.5µM*; Bst PK mod: 4.5*; GBA mod: >77

How did c1coc(-c2nnc3sc(Cc4cccs4)nn23)c1 do in these assays?
Luciferase inh: 1%[25.5 µM]; Bst PK mod: >11

How did CCOc1ccc(-c2cc(C(=O)NCCCN3CCN(CC)CC3)c3ccccc3n2)cc1 do in these assays?
Luciferase inh: 13µM*; Bst PK mod: 10*; GBA mod: >77

What do the screens show for `CC(=O)OC[C@@H]1O[C@@H](O/N=C2/C[C@@H](O)[C@@H](O)[C@@H]3[C@@H]4C(=O)N(c5cccc(Oc6ccccc6)c5)C(=O)[C@H]4CC[C@H]23)[C@H](OC(C)=O)[C@H](OC(C)=O)[C@@H]1OC(C)=O`?
Luciferase inh: -4%[11.4 µM]

What do the screens show for `COc1cc(OC)cc(C(=O)N2CCN(C(=O)COc3ccc4ccccc4c3)CC2)c1`?
Luciferase inh: 10µM*; Bst PK mod: inconclusive; GBA mod: >77

Results for COc1cccc(C2CC(c3ccccc3Cl)Nc3ncnn32)c1 (configuration not stated) ?
Luciferase inh: 1%; Bst PK mod: 8.4*; GBA mod: inactive

Results for Cc1ccc(-c2cc(C(=O)Nc3cccnc3)c3ccccc3n2)o1 ?
Luciferase inh: 7.9µM*

Results for COc1ccc(C2C(C#N)=C(SC)NC3=C2C(=O)CC(C)(C)C3)cc1 (configuration not stated) ?
Luciferase inh: 0%[25.5 µM]; Bst PK mod: >26

Results for COc1cccc(C(=O)Cn2c(N3CCCCC3)nc3c2c(=O)n(C)c(=O)n3C)c1 ?
Luciferase inh: -3%; Bst PK mod: >57; GBA mod: >77

Results for O=c1c2c([nH]c3ccc(Br)cc13)CCCC2 ?
Luciferase inh: -2%; GBA mod: inactive

Results for O=C(Nc1ccc2nc(-c3ccccc3)oc2c1)c1ccco1 ?
Luciferase inh: -24%; Bst PK mod: inconclusive; GBA mod: >77

How did O=C1C(C=NCc2ccco2)=C(O)c2ccccc21 do in these assays?
Luciferase inh: 13µM*

Results for CN(C)c1ccc(-c2noc(-c3ccccc3O)n2)cc1 ?
Luciferase inh: 1µM*; Bst PK mod: inactive; GBA mod: >77

How did COc1ccc(-c2cnnc(CCCn3ccnc3-c3ccccc3)n2)cc1 do in these assays?
Luciferase inh: 4%[11.4 µM]

How did CS(=O)(=O)N1CCC2(CC1)CN(c1ccccn1)C2 do in these assays?
Luciferase inh: 1%[11.4 µM]

What do the screens show for `CC1(C)CO[C@H](CC(=O)O)CN1`?
Luciferase inh: 1%

Results for Cn1cccc1C(=O)N1CCC2(CC1)CCN(c1ccccn1)CC2 ?
Luciferase inh: 0%[11.4 µM]

What do the screens show for `O=C1C(=O)c2ccccc2C(O)=C1C(CCc1ccccc1)C1=C(O)c2ccccc2C(=O)C1=O`?
Luciferase inh: -5%[11.4 µM]

Results for Cc1cc2cc3c(=O)[nH]c(=O)[nH]c3nc2cc1C ?
Luciferase inh: 0%[11.4 µM]

How did O=C(Nc1ccc2c(c1)OCCO2)C1CCCN1S(=O)(=O)c1ccc(Cl)cc1 (configuration not stated) do in these assays?
Luciferase inh: 4%; Bst PK mod: 11*; GBA mod: >77

How did Nc1nc2c(s1)CCc1c-2cnn1-c1ccccc1 do in these assays?
Luciferase inh: 7.9µM*; Bst PK mod: 10*; GBA mod: >77

Results for COc1ccc(Cn2c(C3CC3)nc3ccc(NC(C)=O)cc3c2=O)cc1 ?
Luciferase inh: 20µM*; GBA mod: >77

What do the screens show for `COc1cccc(Nc2ncc3nc(-c4cn(C)c5ccccc45)c(=O)n(CCC#N)c3n2)c1`?
Luciferase inh: -2%[11.4 µM]

What do the screens show for `C[C@H](O)CO[C@H]1[C@H]2O[C@H]3[C@H](O)[C@@H](O)[C@@H](O[C@H]4[C@H](O)[C@@H](O)[C@@H](O[C@H]5[C@H](O)[C@@H](O)[C@@H](O[C@H]6[C@H](O)[C@@H](OC[C@H](C)O)[C@@H](O[C@H]7[C@H](O)[C@@H](OC[C@H](C)O)[C@@H](O[C@H]8[C@H](O)[C@@H](O)[C@@H](O[C@@H]([C@@H]1O)[C@@H](CO)O2)O[C@@H]8CO)O[C@@H]7CO)O[C@@H]6CO)O[C@@H]5CO)O[C@@H]4CO)O[C@@H]3CO`?
Luciferase inh: 1%

How did COc1ccc(N=c2oc3c(OC)cccc3cc2C(=O)NCc2ccco2)c(OC)c1 do in these assays?
Luciferase inh: 0%; Bst PK mod: >57; GBA mod: 2.1*

Results for c1csc(Cc2nc3ccccc3[nH]2)c1 ?
Luciferase inh: -4%; Bst PK mod: >57; GBA mod: >77

Results for N=C(C[C@@H](O)COc1ccccc1-c1ccccc1)N1CCCCC1 ?
Luciferase inh: 0%

Results for CCN1CCN(CCCNC(=O)C2CCCN(c3nnc(-n4cccc4)s3)C2)CC1 (configuration not stated) ?
Luciferase inh: -1%; Bst PK mod: >57; GBA mod: >77

Results for COCC(=O)N1CCC2(CC1)CCN(c1ncccn1)CC2 ?
Luciferase inh: 1%[11.4 µM]

How did Cc1noc(C(=O)Nc2ccc3c(c2)OCO3)c1Cl do in these assays?
Luciferase inh: 13µM*

How did Clc1ccc(-n2nnnc2-c2ccccc2)cc1 do in these assays?
Luciferase inh: 0%; Bst PK mod: >57; GBA mod: >77

How did CCOc1cccc2cc(-c3cn4cc(C)ccc4n3)c(=O)oc12 do in these assays?
Luciferase inh: 0.16µM*; Bst PK mod: 1.2*; GBA mod: >77

What do the screens show for `COc1ccccc1-c1cc(-c2cc(Cl)ccc2O)n[nH]1`?
Luciferase inh: 0%[25.5 µM]; Bst PK mod: >11

What do the screens show for `O=C1CCC(=O)N1c1ccccc1-c1ccccc1`?
Luciferase inh: 2%

How did COc1ccc(C(CC(=O)Nc2nccs2)n2cccc2)cc1 (configuration not stated) do in these assays?
Luciferase inh: 16µM*; GBA mod: >77

What do the screens show for `CCOC(=O)c1c(C)[nH]c(C(=O)COC(=O)CCC(=O)c2ccc3c(c2)OCCO3)c1C`?
Luciferase inh: -2%; Bst PK mod: >57; GBA mod: 11*

How did COC(=O)c1ccc(NC(=O)c2ccc(CN3CCOCC3)cc2)cc1 do in these assays?
Luciferase inh: -8%; Bst PK mod: >57

Results for C[C@H]1[C@H](O)[C@@H](C)C=CC=CC=CC=CC=CC=CC=C[C@H](O[C@@H]2O[C@@H](C)[C@H](O)[C@@H](N)[C@@H]2O)C[C@@H]2O[C@](O)(C[C@@H](O)C[C@@H](O)[C@@H](O)CC[C@@H](O)C[C@@H](O)CC(=O)O[C@H]1C)C[C@H](O)[C@H]2C(=O)O ?
Luciferase inh: -1%[11.4 µM]

How did CCCN1CCN(CCCNC(=O)C2CCCN(c3nc4ccc(OCC)cc4s3)C2)CC1 (configuration not stated) do in these assays?
Luciferase inh: 7.9µM*; Bst PK mod: inactive; GBA mod: >77
